Laboratory results as given in PubChem BioAssay (NCI).
The panel holds about 79,000 compounds, 15% with a hit somewhere; the sample as a whole holds those more often. Rule as the data show it: active = growth inhibition above about 70%; inactive = the rest.

Tests used:
[1] = NCI Yeast Anticancer Drug Screen. Data for the rad50 strain (AID 155);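 also: 0% = growth of vehicle-only cultures of the same strain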; conditions: S. cerevisiae rad50 strain growth inhibition; at 50.0 µM; active compounds read high
How it was run: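 Vehicle-treated cultures provide the reference for the growth inhibition reported for compound-exposed, repair-deficient yeast.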

[2] = NCI Yeast Anticancer Drug Screen. Data for the mec2-1 strain (AID 157); conditions: S. cerevisiae mec2-1 strain, at 50.0 µM, active compounds read high
How it was run: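 Each compound was tested on mec2-1 yeast, a strain altered in DNA damage repair or cell cycle control. Growth inhibition is reported relative to vehicle.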

[3] = NCI Yeast Anticancer Drug Screen. Data for the sgs1 mgt1 strain (AID 161);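 also: 0% = growth of cultures given vehicle only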; conditions: S. cerevisiae sgs1 mgt1 strain, at 50.0 µM, active compounds read high
How it was run: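 Test agents were incubated with a DNA-repair-mutant yeast strain. Growth was then read and compared against vehicle-treated controls.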

[4] = NCI Yeast Anticancer Drug Screen. Data for the cln2 rad14 strain (AID 165);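 also: 0% = growth equal to vehicle treated cultures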; conditions: S. cerevisiae cln2 rad14 strain, at 50.0 µM, active compounds read high
How it was run: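 Test compounds were added to cln2 rad14 yeast cultures; inhibition of growth was then determined by comparison with vehicle treatment.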

[5] = NCI Yeast Anticancer Drug Screen. Data for the bub3 strain (AID 167); conditions: S. cerevisiae bub3 mutant strain, at 50.0 µM, active compounds read high
How it was run: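 Mutant yeast screening strain plus compound; vehicle-treated cultures serve as the 0% inhibition reference.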

[6] = NCI Yeast Anticancer Drug Screen. Data for the mlh1 rad18 strain (AID 175); conditions: S. cerevisiae mlh1 rad18 strain growth inhibition; at 50.0 µM; active compounds read high
How it was run: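 Inhibition values reflect reduced growth of mutant yeast versus vehicle-treated controls following compound exposure; the mutations affect DNA damage repair.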

Measured: growth inhibition

COC1OC(COC(=O)c2ccccc2)C(OC(=O)c2ccccc2)C1NC(C)=O (stereo unspecified)
inactive: [1] 14.1% | [2] 18.7% | [3] 12.7% | [4] 62.1% | [5] 39.1% | [6] 28.4%

CC1=NC(C(=O)O)C(C)(C)S1 (stereo unspecified)
inactive: [1] 2.6% | [2] -8.3% | [3] -22.2% | [4] -0.95% | [5] -3.4% | [6] -6%

Cc1ccccc1NC(=O)c1ccccc1Cl
inactive: [1] -19.3% | [2] -18.6% | [3] -6.9% | [4] -31.8% | [5] -19.1% | [6] -25.6%

CC(C)(C)C1=CC(=O)CCC1
inactive: [1] -37.6% | [2] -31.2% | [3] -16.4% | [4] -8.1% | [5] -26.9% | [6] 5.65%

Cc1ccc2[nH]c(=O)cc(C(F)(F)F)c2c1
inactive: [1] 13.2% | [2] 6.35% | [3] 5.4% | [4] -2.1% | [5] -15.2% | [6] 21.7%

C=CCC(CNC(C)=O)(C1=CCCCC1)c1ccccc1 (stereo unspecified)
inactive: [1] 1.95% | [2] 13% | [3] 13.1% | [4] 19.8% | [5] 17.1% | [6] 12.7%

O=C(NNC(=S)Nc1ccccc1)c1nsc2ccccc12
inactive: [1] 43.5% | [2] 12.2% | [3] 35% | [4] 29.4% | [5] 28% | [6] 23.4%

CCc1ccc(C(=O)CN2CCCc3ccccc32)cc1
inactive: [1] -13.4% | [2] 0.7% | [3] -6.55% | [4] -17.2% | [5] 1.95% | [6] -13.8%

CCC(c1ccc(CN(C)C)c(O)c1)C(CC)c1ccc(CN(C)C)c(O)c1 (stereo unspecified)
inactive: [1] 5.7% | [2] 1.35% | [3] -11.4% | [4] -12.9% | [5] -2.55% | [6] 2.75%

CN(C)Cc1cc(O)c(O)c(CN(C)C)c1
inactive: [1] -16.6% | [2] -19.9% | [3] -8.45% | [4] 5.4% | [5] -40.2% | [6] 13.1%

O=c1nc(Oc2ccccc2)nc2ccc(Cl)nn12
inactive: [1] 3.4% | [2] 31.4% | [3] 6.95% | [4] 5.7% | [5] 40.9% | [6] 3.1%

[CH3][Ga]([CH3])[O]c1ccccc1C=O
inactive: [1] -3.6% | [2] -17.6% | [3] -10.8% | [4] -80.7% | [5] -30.3% | [6] -21.4%

CC1=C(C(=O)Nc2ccccc2C)C(c2ccc(C3C(C(=O)Nc4ccccc4C)=CNC=C3C(=O)Nc3ccccc3C)cc2)C(C(=O)Nc2ccccc2C)=C(C)N1
inactive: [1] 29.3% | [2] 44.8% | [3] 28.9% | [4] 21% | [5] 50.4% | [6] 46%

O=C(O)c1ccc(C(=O)c2ccccc2)c(C(=O)O)c1
inactive: [1] -4.05% | [2] -1.8% | [3] -19.3% | [4] -8.7% | [5] -62.9% | [6] -17.4%

COc1ccc(OC)c(NC(=O)Sc2c(Cl)c(Cl)nc(Cl)c2Cl)c1
inactive: [1] 18.4% | [2] 13.2% | [3] 16.2% | [4] -8.9% | [5] -0.05% | [6] -10.2%

CC1=C(C(=O)Nc2ccc(Cl)c(C(=O)OC(C)C)c2)SCCO1
inactive: [1] 44.9% | [2] 7.35% | [3] 5.15% | [4] 4.05% | [5] 25.4% | [6] 0.45%

O=CC(NC(=O)OCc1ccccc1)C(O)C(O)C(O)CO (stereo unspecified)
inactive: [1] -15.3% | [2] 2.7% | [3] 1.75% | [4] -6.3% | [5] -15.9% | [6] -16.9%

O=C(NC1CCCCC1)c1ccccc1Cl
inactive: [1] 23.6% | [2] -9.75% | [3] -15.3% | [4] 24.2% | [5] -10.2% | [6] 10.3%

Cn1c(=O)c2c(ncn2CCN2CCNCC2)n(C)c1=O
inactive: [1] 13.8% | [2] -12.8% | [3] 0.2% | [4] -37.5% | [5] 25.4% | [6] 3.9%

COc1cc(C(=O)O)c(Br)c(OC)c1OC
inactive: [1] -1.55% | [2] 20.1% | [3] 2.55% | [4] -12.7% | [5] 42.9% | [6] 1%

C=CCCCC(C#N)c1ccc2c(c1)OCO2 (stereo unspecified)
inactive: [1] -3.25% | [2] -14.2% | [3] -4.85% | [4] -82% | [5] -40.6% | [6] -15.2%

Cc1cc(=O)[nH]c2ccc(Cc3ccc(Cl)cc3)cc12
inactive: [1] 12.8% | [2] 1.75% | [3] 4.9% | [4] 7.6% | [5] 3.1% | [6] 1.65%

O=[N+]([O-])c1ccc(S(=O)(=O)Nc2c([N+](=O)[O-])cc([N+](=O)[O-])c3ccccc23)cc1
inactive: [1] 36.6% | [2] -3.9% | [3] 21.4% | [4] 12.7% | [5] 2.7% | [6] 18.4%

C[N+](C)=c1ccc2nc3ccc(N)cc3sc-2c1
inactive: [1] -84.8% | [2] -59.5% | [3] -43.6% | [4] -66.7% | [5] -79.8% | [6] -76.8%

O=C(NCc1cccc2ccccc12)Nc1ccccc1Cl
inactive: [1] 4.9% | [2] 36.1% | [3] 10.3% | [4] -6.55% | [5] 27% | [6] 30%

N#Cc1cc2c3ccccc3ncc2c2ccccc12
inactive: [1] 0.95% | [2] 16.4% | [3] -3% | [4] -1.1% | [5] -1.7% | [6] -6%

O=C(O)CNC1=NCCN1
inactive: [1] -0.8% | [2] 2.5% | [3] -8.4% | [4] -41.4% | [5] -24.1% | [6] -3.2%

O=C(NCCN1CCCCC1)c1ccc(I)cc1
inactive: [1] 9.2% | [2] 0.95% | [3] 24.8% | [4] 10.2% | [5] 22.4% | [6] 8.6%

Cn1nnc(/N=C/c2ccccc2)n1
inactive: [1] 5.85% | [2] -8.1% | [3] -6.25% | [4] -19.1% | [5] 4.75% | [6] 11.4%

CNC(=O)c1ccc(C(=O)NC)cc1
inactive: [1] -19.1% | [2] -26.1% | [3] -42.9% | [4] 3.95% | [5] -41.9% | [6] -1.75%

C=CCOC(=O)CC(=O)OCC=C
inactive: [1] 0.6% | [2] 1.7% | [3] 0.35% | [4] -4% | [5] 3.05% | [6] -5.9%

O=C(CCC(=O)Nc1cccc(Cl)c1)CC(=O)c1ccc(F)cc1
inactive: [1] -11.2% | [2] -1.8% | [3] 6.3% | [4] -23.9% | [5] -0.85% | [6] -4.85%

CC(C)=CCSC(N)N
inactive: [1] 14.4% | [2] 21.1% | [3] 24.1% | [4] 9.35% | [5] 17.4% | [6] -1.7%

c1ccc(C2=C(c3ccccc3)C2c2ccccc2)cc1
inactive: [1] 10.8% | [2] -8.95% | [3] -4.5% | [4] -21.1% | [5] -2.15% | [6] 7.15%

O=C1c2ccccc2C(=O)N1CCn1nc(-c2ccccc2)cc(-c2ccccc2)c1=O
inactive: [1] 1.85% | [2] -2.35% | [3] -25.5% | [4] 7.9% | [5] 39% | [6] -8.6%

CCC1(C)CCC(C)c2ccccc21 (stereo unspecified)
inactive: [1] -1.75% | [2] -5.4% | [3] 3.45% | [4] 3.45% | [5] -0.8% | [6] 0.3%
